# D1 antag – human D1 dopamine receptor antagonism. HEK293 TREx D1 cells, calcium flux, dopamine EC80; active compounds read low. P21728. activity change, negative = inhibition, % at 10 µM. 360,000 compounds, 3.2% hits. AID 504652; in the data active = activity change below about -30%; note: % is set by controls: 0 for no effect and ±100 for the full control effect
#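 Allosteric or orthosteric antagonism assessed as attenuation of the calcium response to EC80 dopamine, added 180 s after compound, in induced HEK293 Trex D1 cells loaded with no-wash calcium dye.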
# Glioma ERSR ind – inducers of ER stress response in human glioma cells; U87-MG GRP78 promoter luciferase reporter, 16 h; Potency, µM, inactives show at the highest dose activation, usual class: activators; 420,000 compounds, 0.02% hits; AID 602332; active = well fitted activation curve with a large enough effect; note: potency is the fitted concentration of half-maximal effect; series mostly up to about 76 µM; % of control where 0% means no effect; nearly all actives have a fitted effect of over 35% in size
#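 ERSR induction read as luciferase luminescence (Bright-Glo, 10 min at room temperature) in stably transfected human U87-MG glioma cells exposed to compounds for 16 h, using GRP78 as sensor.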
# D1 ag – activates the human D1 dopamine receptor; 360,000 compounds, 1% hits; P21728; HEK293 T-REx D1 cells, calcium flux, agonist mode; activation, % at 2 µM; note: 0% is about no effect
#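 Tetracycline-induced HEK293 TREx D1 cells, force-coupled to calcium signalling, were dye-loaded with a no-wash calcium kit. Compound was pin-added after a 10 s baseline. Fluorescence was read kinetically at 1 cycle/s for 180 s, with calcium rises flagged as agonism.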
# TRHR ag – TRH receptor (human) agonism; 360,000 compounds, 0.18% hits; P34981; TRHR cells, calcium flux fluo-8, FDSS agonist mode; AID 493084; activation, % at 2 µM; note: 0% is about no effect
# Target sequence (P34981 whole entry, looked up): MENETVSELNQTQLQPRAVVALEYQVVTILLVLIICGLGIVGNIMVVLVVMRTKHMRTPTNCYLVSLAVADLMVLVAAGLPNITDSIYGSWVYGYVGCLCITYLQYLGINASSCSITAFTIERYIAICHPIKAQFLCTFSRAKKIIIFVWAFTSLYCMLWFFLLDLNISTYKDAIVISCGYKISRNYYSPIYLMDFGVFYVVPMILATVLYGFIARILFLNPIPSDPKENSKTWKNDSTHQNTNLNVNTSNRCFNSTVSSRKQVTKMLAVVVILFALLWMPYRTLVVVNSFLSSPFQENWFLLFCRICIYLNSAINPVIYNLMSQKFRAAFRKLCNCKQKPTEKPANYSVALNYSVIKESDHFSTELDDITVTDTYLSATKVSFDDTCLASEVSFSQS
#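 In this calcium-flux screen, cells bearing human TRHR are dye-loaded with fluo-8, baselined for 10 cycles, then exposed to library compounds; positive kinetic calcium responses during the agonist phase mark hits, with TRH as control.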
# TRHR PAM – allosterically enhances the human TRH receptor; 360,000 compounds, 0.66% hits; TRHR cells, fluo-8 calcium fluorescence, EC20 TRH enhancement; enhancement, % at 2 µM; in the data active = enhancement above about 30%; note: 0% is about no effect
#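 Enhancer read-out: after compound pinning and an initial kinetic agonist-mode read, an EC20 of TRH (10 nM final) was injected and fluo-8 calcium signal (Ex 480/Em 530) followed at 1 s/cycle for 100 cycles in TRHR-expressing cells.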
# D1 potentiator – human D1 dopamine receptor positive modulation | HEK293 TREx D1 cells, calcium flux, dopamine EC20 potentiation | potentiation, % at 10 µM | AID 504651 | 360,000 compounds, 0.036% hits; in the data active = potentiation above about 30%; note: 0% is about no effect
# An asterisk follows results filed as active; . = not tested or not shown. Compounds with a hit are over-represented: about 4% of the library has one in this group of screens. Cut-off read from the data, not from the text of the source, unless noted: active = activation above about 30%; inactive = the rest.
SMILES,D1 antag,Glioma ERSR ind,D1 ag,TRHR ag,TRHR PAM,D1 potentiator
C=CCN1c2ccccc2[C@]23C[C@@H](C(=O)OC)N(C(=O)NCCC)C2=NC(C(=O)OC)=C(C(=O)OC)[C@H]13,-33.2*,-4.8%,10.0,0.2,-0.7,0.0
CC1CN(Cc2cc(=O)n3ccsc3n2)CC(C)O1 (configuration not stated),-49.4*,-2.9%,1.3,0.2,1.4,0.7
Cc1ccccc1NC(=O)COC(=O)Cc1ccsc1,-31.1*,-4.5%,3.2,-0.2,-0.8,-4.5
Cc1cnc(C2OCCO2)c2cccc(N)c12,.,-4.1%,.,.,.,.
O=C(COC(=O)C1(c2ccc(F)cc2)CCCC1)NCc1ccc2c(c1)OCO2,-31.6*,-5.7%,10.1,0.3,-6.9,-10.0
Cc1nc(Nc2ccccc2)sc1C(=O)c1ccccc1,-32.6*,2.4%,12.8,1.4,-2.7,-1.5
CC(=O)c1cc(F)c(N2CCN(C(=O)c3ccco3)CC2)cc1C,-31.7*,6.3%,22.2,-0.4,0.5,-6.2
COc1ccc(OC)c(C2=NS(=O)(=O)N(C)C(C(=O)N3CCC4(CC3)OCCO4)=C2)c1,-29.1,-0.7%,2.0,-0.1,1.9,2.3
COc1ccc(CCNS(=O)(=O)c2ccc(N3CCCCS3(=O)=O)cc2)cc1OC,11.3,-2.4%,2.0,-0.2,0.3,-0.3
O=C(O)c1ccc(-n2c(/C=C\c3ccc(O)cc3)nc3ccccc3c2=O)cc1,0.9,-3.6%,4.8,2.1,12.0,0.1
CCCCCCCCC(=O)N/N=C/c1cccc(Br)c1,12.1,-2.9%,5.7,1.6,8.5,0.3
COc1ccc(NC(=O)c2cc(-c3ccccn3)nc3c(C)cc(C)cc23)c(C)c1,-1.9,-2.7%,4.1,0.4,20.7,-8.7
Cc1ccc(S(=O)(=O)NCCNC(=O)C2CCCNC2=O)cc1 (configuration not stated),-46.4*,-2.0%,5.3,0.7,3.0,-3.1
COC(=O)c1sc2nc(SCc3cccc(F)c3)n(N)c(=O)c2c1C,-1.8,-9.3%,1.0,0.5,1.2,-10.1
Cc1ccc(N(CC2CO2)S(=O)(=O)c2ccc([N+](=O)[O-])cc2)cc1 (configuration not stated),1.3,-2.7%,1.7,-1.0,5.9,3.1
CCCCN(CCCC)CC(O)COc1ccccc1C(=O)Nc1ccccc1 (configuration not stated),-2.3,-2.3%,0.4,0.3,-5.4,-4.4
COc1ccccc1CN1CC[C@@]2(CCCN(C(C)=O)C2)C1,.,-3.4%,.,.,.,.
C=CCc1cc(Cl)ccc1OC(=O)Nc1cccc(Cl)c1,-55.2*,0.5%,13.9,0.0,-4.8,-3.0
CN(C)CCCNS(=O)(=O)c1ccc(Oc2ncc(C(F)(F)F)cc2Cl)cc1,-17.2,5.4%,60.7*,-1.4,4.8,-6.5
COc1cc(C(=O)NC2CCCCCCC2)cc(OC)c1OC,.,-5.9%,.,.,.,.
CCOC(=O)C1CCCN(C(=O)COc2ccccc2O)C1 (configuration not stated),7.4,-2.9%,3.3,0.4,-4.5,1.8
O=C(COC(=O)c1cc(=O)c2ccccc2o1)Nc1ccc2ccccc2c1,4.1,8.2%,1.1,-0.4,0.0,2.6
CC1=C([N+](=O)[O-])C(c2ccccc2)NC(=O)N1 (configuration not stated),-33.4*,-0.6%,-0.1,0.2,-7.3,0.8
S=c1[nH]c(-c2ccc(Br)cc2)cn1CCc1ccccc1,-90.3*,-0.3%,3.8,0.4,8.6,-6.5
O=C(CSc1cccc[n+]1[O-])NCC1CCCCC1,-69.3*,-1.1%,0.2,-0.9,-2.3,1.4
SMILES,D1 antag,Glioma ERSR ind,D1 ag,TRHR ag,TRHR PAM,D1 potentiator
O=c1n(Cc2cccc(F)c2)c2ccccc2c2nc(-c3ccccc3)nn12,-53.2*,-4.7%,-0.4,0.6,-1.2,0.0
COC(=O)C1CCN(Cc2ccc3c(c2)CN(C(=O)C2CCCN(c4ccccn4)C2)CCO3)CC1 (configuration not stated),.,6.3%,.,.,.,.
Cc1cccc2cncc(OCc3nnc(SC(F)F)n3C)c12,10.3,-2.4%,1.5,-0.3,40.9*,-1.3
N#CC(C#N)=C1C=CC=CN1/C(=C\c1ccco1)C(=O)c1ccc(Cl)cc1,-52.3*,-14.6%,2.9,-0.3,-8.7,-10.9
COc1ccc(CCn2c(=O)c3cccnc3n(Cc3ccc([N+](=O)[O-])cc3)c2=O)cc1OC,-46.2*,-3.1%,3.6,-0.1,-4.4,-12.2
COC(=O)C1=C(C)N(Cc2ccccc2)C(=NCc2cccc(Cl)c2)N[C@H]1c1cccc(F)c1,-3.8,-11.0%,31.7*,4.0,14.2,-0.3
O=C(COc1ccc2ccccc2c1)NNC(=O)Cc1ccccc1,-8.4,-1.9%,4.6,-1.0,4.0,-7.4
O=C1CCCCC1C(O)c1ccc(Cl)cc1 (configuration not stated),-73.8*,.,0.9,-0.1,1.2,-12.1
C(#CCN1CCC(Cc2ccccc2)CC1)COCCOCc1ccccc1,-35.5*,-2.3%,4.0,1.2,-9.7,-5.5
CC(C)OC(=O)CSc1nnc(-c2cnccn2)n1C,-34.8*,0.0%,1.4,-0.2,3.5,-1.9
COc1ccc(C(F)(F)F)cc1NC(=O)c1nc2nc(C)cc(C(F)F)n2n1,-1.0,-3.2%,5.7,-0.2,-1.4,1.4
CCOC(=O)[C@H]1[C@H]2COc3ccc(Cl)cc3[C@@H]2N2C(=O)c3ccc(F)cc3NC(=O)[C@@]12C,3.6,0.3%,1.1,-0.3,19.7,-5.7
CCCCCCCC(O)CC(CC1CCCCC1)C(=O)NN (configuration not stated),11.9,0.2%,1.5,0.0,32.9*,-6.5
Cc1noc(/C=C/N(C)C)c1S(=O)(=O)N1CCN(c2ccccc2)CC1,-36.9*,-4.7%,0.6,0.2,-1.3,-4.8
COc1ccc(N2C(=O)CSC23C(=O)Nc2ccccc23)cc1 (configuration not stated),10.6,0.9%,9.5,-1.3,5.4,-1.1
CCOc1ccccc1NS(=O)(=O)c1ccc2c(c1)N(C)CCO2,-5.8,-3.3%,3.9,-0.7,11.5,-1.6
CC(C)(C)CC(=O)Nc1cccc(-c2cn3cccnc3n2)c1,-9.4,-0.6%,0.1,0.4,-4.0,3.5
